The full list was thinned out, with hits kept by preference.
PINK1 modulator: changes PINK1 expression | PINK1 immunofluorescence, high-content cytometry, 24 h | Potency, µM (doses to about 76.6 µM), for the others: at the highest dose activation (PINK1 increase), hits mostly activators | 410,000 compounds, 0.2% hits | AID 624263; active means well fitted activation curve with a large enough effect; inconclusive means small, poorly fitted or top-dose-only effect; cell line not stated here; further: potency means the concentration at half of the fitted maximal effect; % of control where 0% means no effect; nearly all actives have a fitted effect of over 65% in size
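Compound titrations (5 concentrations, 24 h) on a stable cell line; DMSO and CCCP controls. Endpoint: fixed-cell PINK1 immunofluorescence with mitochondrial, cell and nuclear markers, scanned by microplate cytometer.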
HTT ATP protect: cytoprotection in Huntington HTT-Q103 PC12 cell model; Potency, µM (top dose mostly 56.4 µM), for inactives: cytoprotection (ATP increase), actives largely listed as activators; 230,000 compounds, 0.14% hits; AID 1471; PC12 HTT-Q103 induced, cytoprotection, ATP luminescence, 40 h; further: potency means the concentration at half of the fitted maximal effect; % of control where 0% means no effect; nearly all actives have a fitted effect of over 45% in size
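PC12 cells stably carrying ecdysone-inducible Htt exon 1 (Q103)–GFP were induced with 100 nM tebufenozide (final) alongside library compounds in a dose series. Cytoprotection was scored as retained ATP by ATPlite luminescence.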
HttQ103 aggreg: reduces HttQ103-GFP aggregates in PC12 cells; Potency, µM (series often up to 46.1 µM), for inactives: top-dose activity change, negative = inhibition, most hits filed as inhibitors; PC12 HttQ103-GFP aggregates, Acumen cytometry, 40 h; 220,000 compounds, 1.1% hits; further: potency means the concentration at half of the fitted maximal effect; on the % scale 0 is the no-effect control and ±100 the full control effect; nearly all actives have a fitted effect of over 60% in size
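Inducible Q103 Huntingtin exon 1–GFP PC12 line, 1500 cells/well in phenol red free DMEM with 5% equine and 5% calf serum. Tebufenozide 100 nM induced expression; compounds titrated; aggregates quantified by cytometry.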
Epigenetic derep: derepresses silenced GFP reporter in murine cells | murine LDR cells, GFP reporter derepression, 30 h | Potency, µM (series often up to 53.9 µM), for inactives: at the highest dose GFP activation, actives largely listed as activators | 280,000 compounds, 0.2% hits; further: potency means the concentration at half of the fitted maximal effect; % of control where 0% means no effect; nearly all actives have a fitted effect of over 60% in size
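Readout is the number of GFP-expressing murine LDR cells, counted by cytometry following washing. Cells were treated with compound for 30 h at 37 C; the stably integrated CMV-GFP locus is normally silent.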
Parental c127i: parental c127i cell effect of epigenetic modulator hits | shares compounds with Epigenetic derep | mouse c127i parental cells, fluorescent cell count, 30 h | Potency, µM, without a hit: top-dose fluorescent cell count, usual class: activators | 60 compounds, 20% hits
HCC4017 viab: HCC4017 cytotoxicity of epigenetic modulator hits | 45 compounds, 30% hits | shares compounds with Epigenetic derep | HCC4017 NSCLC viability, CellTiter-Glo ATP luminescence, 72 h | Potency, µM (titrated, usually from 46.1 µM), for inactives: top-dose activity change, negative = cytotoxicity, hits mostly cytotoxic | AID 493071
H358 tox: reduces H358 lung cancer cell viability among epigenetic modulators; shares compounds with Epigenetic derep; H358 NSCLC viability, ATP luminescence, 72 h; 45 compounds, 30% hits; Potency, µM (doses to about 46.1 µM), without a hit: top-dose activity change, negative = viability loss, hits mostly cytotoxic
The depositor's hits bear a star; ? = inconclusive; . = no result given; [ ] = dose if it differs, or a comment. Unless noted, the call rests on the fitted dose curve; in most records, active means well fitted curve in the direction sought with a large enough effect; inconclusive means small, poorly fitted or top-dose-only effect, or another doubt; inactive means no such curve, though single readings can be large; an effect the other way counts as inactive or inconclusive.

SMILES | PINK1 modulator | HTT ATP protect | HttQ103 aggreg | Epigenetic derep | Parental c127i | HCC4017 viab | H358 tox
O=C(O)C(CCc1ccccc1)(Cc1ccccc1)C(=O)O | 1% | . | . | . | . | . | .
COc1ccc(NC(=O)c2sc3nc(-c4ccc(OC)cc4)cc(C(F)(F)F)c3c2N)cc1 | ? | . | . | 7.1µM* | 4µM* | . | .
COc1ccc(N(C(=O)Cc2cccs2)C2C=CS(=O)(=O)C2)cc1 (centres undefined) | 0% | -9% | 21% | 5% | . | . | .
Cc1ccc(C(=O)CC(C(=O)O)n2cnc([N+](=O)[O-])n2)cc1 (centres undefined) | 2% | 3%[10 µM] | 8%[9.22 µM] | -1% | . | . | .
COCCNC(=S)N/N=C(\C)c1ccccc1O | -1% | . | -5% | 4.5µM* | 4% | ? | ?
Cc1ccc(-c2nc(NC(=O)c3nn(C)cc3[N+](=O)[O-])sc2C)cc1 | -3% | -99% | 18%[9.22 µM] | -3% | . | . | .
COc1ccc2nc(SCC(=O)N3CC(=O)Nc4ccccc43)c(C#N)cc2c1 | 2% | -41% | 31%[9.22 µM] | ? | . | . | .
NC(=S)N/N=C/c1ncc(C(F)(F)F)cc1Cl | 2% | -98%[10 µM] | ? | 4µM* | 8% | ? | ?
COc1ccc(CC(=O)Nc2nncs2)cc1OC | 12%[38.3 µM] | -23% | -18% | -2% | . | . | .
CCCc1cc(=O)[nH]c(Nc2ccc(OCC)cc2)n1 | 1% | . | . | -1% | . | . | .
CCOC(=O)c1c(NC(=O)CC2Nc3cc(C)c(C)cc3NC2=O)sc(C)c1C (centres undefined) | ? | 10%[10 µM] | 8% | 8.9µM* | ? | . | .
CCOC(=O)c1cc2c(=O)n3ccccc3nc2n(Cc2ccco2)c1=NC(=O)c1ccc(Br)cc1 | 2% | . | . | ? | 28µM* | . | .
Cc1cc(NC(=O)C2CCCN(S(=O)(=O)c3cccc4nonc34)C2)ccc1Br (centres undefined) | 8% | . | . | ? | 32µM* | . | .
CC1(C)CC(=O)C=C(c2n[nH]nc2C2CCCCC2)C1 | 1% | . | . | . | . | . | .
COc1ccc(NC(=O)CSc2nc3c(oc4ccccc43)c(=O)n2Cc2ccco2)cc1Cl | 3% | . | . | 3.5µM* | 8% | 11µM* | 16µM*
N#C/C(=C\c1ccc(N2CCCCC2)o1)C(N)=O | ? | -6%[10 µM] | 5%[9.22 µM] | 7% | . | . | .
CC1=CC(C)(C)N(C(=O)c2ccccc2)c2ccc(C)cc21 | ? | 17% | -6% | -1% | . | . | .
COc1cccc(OC)c1C(=O)Nc1ccc2nc(C)c(C)nc2c1 | 0% | . | . | . | . | . | .
C[n+]1ccc(/C=C/c2ccc3ccccc3c2)cc1 | . | -37% | . | 0% | . | . | .
CC(=O)[C@H](CC(C)C)NC(=O)[C@@H](CC(C)C)NC(=O)[C@H](CC(C)C)NC(=O)OCc1ccccc1 | . | -124%[1.9 µM] | . | 5µM* | 1% | . | .
CCn1c(CN2CCCCC2)nc2cc(S(=O)(=O)N3CCCCC3)ccc21 | 0% | . | . | . | . | . | .
CCCCOC(=O)Cn1c2ccc(OC)cc2c2nc3ccccc3nc21 | 12% | 18% | -4% | ? | ? | ? | ?
C/C=C/c1ccc(OCC(=O)OCC(=O)NC2CC2)c(OC)c1 | 0% | -24% | -10% | ? | 2% | 9% | 16%
COc1cc(C(=O)Nc2ccccc2-c2nc(-c3ccc(C)cc3)no2)cc(OC)c1OC | 1% | . | . | 8% | . | . | .
CC(C)(C)CN1CCNC[C@H]1Cc1ccc(O)cc1 | 1% | . | . | . | . | . | .
SMILES | PINK1 modulator | HTT ATP protect | HttQ103 aggreg | Epigenetic derep | Parental c127i | HCC4017 viab | H358 tox
Cc1ccc2nc(-c3ccc(NC(=O)COc4ccc(Br)cc4Br)cc3)sc2c1 | 0% | . | . | 0% | . | . | .
Cc1cc(C)c(NC(=O)CSc2nnc(CNC(=O)c3ccccc3F)o2)c(C)c1 | 0% | . | . | . | . | . | .
COc1cccc(/C=N/Nc2nc(Nc3ccccc3)nc(-n3nc(C)cc3C)n2)c1O | -4% | -98%[10 µM] | 1.1µM* | 2.5µM* | 4% | 2.5µM* | 4.4µM*
COc1ccc(C(=O)/C=C/Sc2nc3ccccc3o2)cc1 | 0% | -38%[10 µM] | 3%[9.22 µM] | ? | 10% | 7.9µM* | 7.9µM*
Cc1ccc(C(C)C)c(OCc2ccc(C(=O)N/N=C/c3cccc(O)c3O)cc2)c1 | ? | 7%[0.074 µM] | -11% | ? | 1% | 2µM* | 0.56µM*
Cc1ccc(NC(=O)c2c(C)nc3sc(C(=O)NC4CCCC4)c(N)c3c2-c2ccco2)c(C)c1 | ? | -9%[10 µM] | -7% | ? | ? | . | .
COc1ccc(OC)c(NC(=O)Nc2ccccc2C)c1 | -3% | -7% | -4% | -1% | . | . | .
COc1cccc(N2CCN(S(=O)(=O)c3ccc(-n4cnnn4)cc3)CC2)c1 | 1% | . | . | ? | 4% | 13% | -11%

Screens deposited in PubChem by National Center for Advancing Translational Sciences (NCATS).
